# According to PubChem BioAssay (EPA / NIEHS):
# The source made the active and inactive calls. Rule for the calls: active = hit-call score of the fitted dose curve at least 0.9, where 1 is the maximum; inactive = score below 0.9.
# Tests used:
# [1] = read-out: Matrix Metallopeptidase 1 (MMP1), MMP1 (gene 4312); test: BSK_hDFCGF_MMP1: BioMAP Diversity Plus: hDFCGF Assay for Matrix Metallopeptidase 1 (MMP1) Biomarker Activity (AID 2283064); settings: primary human foreskin fibroblasts; actives raise or lower the signal
# Outline: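 Human foreskin fibroblasts exposed to chemical for 24 h; MMP1 detected by ELISA, with DMSO as baseline for bidirectional fitting.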
# [2] = read-out: Vascular cell adhesion molecule 1 (VCAM1), VCAM1 (gene 7412); test: BSK_hDFCGF_VCAM1: BioMAP Diversity Plus: hDFCGF Assay for Vascular cell adhesion molecule 1 (VCAM1) Biomarker Activity (AID 2283065); settings: primary human foreskin fibroblasts; actives raise or lower the signal;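 for AC50: VCAM-1 protein level quantified by ELISA after 24 h chemical exposure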
# Outline: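 Cells are dosed, cultured for 24 h, then VCAM-1 is quantified by ELISA; signal increases and decreases are both fitted relative to DMSO.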
# [3] = read-out: Plasminogen activator inhibitor-1 (PAI1), SERPINE1 (gene 5054); test: BSK_hDFCGF_PAI1: BioMAP Diversity Plus: hDFCGF Assay for Plasminogen activator inhibitor-1 (PAI1) Biomarker Activity (AID 2283066); settings: primary human foreskin fibroblasts; actives raise or lower the signal
# Outline: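 Fibroblasts from human foreskin were treated with test chemical. After 24 h, PAI-1 was measured by ELISA. Activity was fitted in both directions relative to DMSO.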
# [4] = read-out: Intercellular Adhesion Molecule 1 (ICAM1), ICAM1 (gene 3383); test: BSK_KF3CT_ICAM1: BioMAP Diversity Plus: KF3CT Assay for Intercellular Adhesion Molecule 1 (ICAM1) Biomarker Activity (AID 2283067); settings: primary human keratinocytes with fibroblasts; actives raise or lower the signal
# Outline: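 Dose the keratinocyte/fibroblast co-culture, wait 24 h, measure ICAM-1 by ELISA, then fit increases or decreases against DMSO. Cytotoxicity is checked in parallel cultures by SRB total-protein staining.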
# [5] = read-out: Interferon-gamma inducible Protein 10 (IP10), CXCL10 (gene 3627); test: BSK_KF3CT_IP10: BioMAP Diversity Plus: KF3CT Assay for Interferon-gamma inducible Protein 10 (IP10) Biomarker Activity (AID 2283068); settings: primary human keratinocytes with fibroblasts; actives raise or lower the signal
# Outline: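 In a primary skin co-culture of keratinocytes and fibroblasts, IP-10 is quantified by ELISA at 24 h after dosing. SRB staining of parallel wells monitors overt toxicity. Curves are fitted both directions against DMSO.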
# [6] = BSK_KF3CT_SRB: Viability Assessment in the BioMAP Diversity Plus: KF3CT Assay (AID 2283069); settings: primary human keratinocytes with fibroblasts;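 note: fitted for both signal gain and loss against DMSO baseline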
# Outline: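 Overt cytotoxicity is assessed as total protein by sulforhodamine B staining in parallel human skin co-cultures at 24 h after dosing. DMSO serves as negative control and baseline.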
# [7] = read-out: Interleukin-1 alpha (IL1a), IL1A (gene 3552); test: BSK_KF3CT_IL1a: BioMAP Diversity Plus: KF3CT Assay for Interleukin-1 alpha (IL1a) Biomarker Activity (AID 2283070); settings: primary human keratinocytes with fibroblasts; actives raise or lower the signal
# Outline: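 Readout is IL-1a level by ELISA, compared bidirectionally with DMSO as baseline. Cells: human keratinocytes co-cultured with foreskin fibroblasts, harvested 24 h post-dose.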
# [8] = read-out: TIMP metallopeptidase inhibitor 2 (TIMP2), TIMP2 (gene 7077); test: BSK_KF3CT_TIMP2: BioMAP Diversity Plus: KF3CT Assay for TIMP metallopeptidase inhibitor 2 (TIMP2) Biomarker Activity (AID 2283071); settings: primary human keratinocytes with fibroblasts; actives raise or lower the signal
# Outline: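 Chemicals were dosed onto human skin primary co-cultures of keratinocytes and foreskin fibroblasts, and TIMP-2 was measured by ELISA after 24 hours. Activity in either direction was fitted relative to DMSO.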
# [9] = read-out: Transforming growth factor beta 1 (TGFb1), TGFB1 (gene 7040); test: BSK_KF3CT_TGFb1: BioMAP Diversity Plus: KF3CT Assay for Transforming growth factor beta 1 (TGFb1) Biomarker Activity (AID 2283072); settings: primary human keratinocytes with fibroblasts; actives raise or lower the signal
# Outline: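 KF3CT co-culture (keratinocytes + fibroblasts), 24 h exposure → TGF-b1 ELISA → bidirectional fit, DMSO = baseline. Parallel SRB total-protein staining (0.1% SRB, 10% TCA fixation, 560 nm) for cytotoxicity.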
# [10] = read-out: C-C motif chemokine 2 (Homo sapiens) (UniProt P13500); test: BSK_KF3CT_MCP1: BioMAP Diversity Plus: KF3CT Assay for Monocyte Chemoattractant Protein 1 (MCP1/CCL2) Biomarker Activity (AID 2283073); settings: primary human keratinocytes with fibroblasts; actives raise or lower the signal
# Outline: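 Keratinocytes and foreskin fibroblasts were co-cultured, dosed with chemical, and sampled 24 h later. MCP-1 was quantified by ELISA, and the endpoint was analyzed with bidirectional fitting using DMSO as negative control.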
# [11] = read-out: Matrix Metallopeptidase 9 (MMP9), MMP9 (gene 4318); test: BSK_KF3CT_MMP9: BioMAP Diversity Plus: KF3CT Assay for Matrix Metallopeptidase 9 (MMP9) Biomarker Activity (AID 2283074); settings: primary human keratinocytes with fibroblasts; actives raise or lower the signal;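 for AC50: MMP9 protein level quantified by ELISA in the co-culture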
# Outline: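 Values come from bidirectional fitting relative to DMSO of MMP-9 levels, which were measured by ELISA. Measurements were taken 24 h after chemical dosing of a keratinocyte and foreskin fibroblast co-culture.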
# [12] = read-out: urokinase plasminogen activator (uPA), PLAU (gene 5328); test: BSK_KF3CT_uPA: BioMAP Diversity Plus: KF3CT Assay for urokinase plasminogen activator (uPA) Biomarker Activity (AID 2283075); settings: primary human keratinocytes with fibroblasts; actives raise or lower the signal
# Outline: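 Values derive from bidirectional fitting against DMSO controls. Keratinocyte/foreskin fibroblast co-cultures received chemical; 24 h later uPA was detected by ELISA, with SRB total-protein staining in parallel wells for overt cytotoxicity.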
# [13] = read-out: CD40, CD40 (gene 958); test: BSK_LPS_CD40: BioMAP Diversity Plus: LPS Assay for CD40 Biomarker Activity (AID 2283076); settings: primary human HUVEC with PBMC; actives raise or lower the signal
# Outline: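 CD40 signal, measured by ELISA, is fitted in both directions relative to DMSO vehicle. The system is an LPS-driven human vascular primary co-culture of endothelial cells and PBMC, sampled 24 h after compound addition.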
# [14] = read-out: E-selectin (Homo sapiens) (UniProt P16581); test: BSK_LPS_Eselectin: BioMAP Diversity Plus: LPS Assay for Eselectin Biomarker Activity (AID 2283077); settings: primary human HUVEC with PBMC; actives raise or lower the signal
# Outline: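 Signal of E-selectin, detected by ELISA, served as the endpoint; cells were umbilical vein endothelium with PBMC, read 24 h after treatment. DMSO defined baseline, and both increases and decreases were fitted.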
# [15] = read-out: Interleukin-8 (IL8), CXCL8 (gene 3576); test: BSK_LPS_IL8: BioMAP Diversity Plus: LPS Assay for Interleukin-8 (IL8) Biomarker Activity (AID 2283078); settings: primary human HUVEC with PBMC; actives raise or lower the signal
# Outline: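 Endothelial cells and PBMC from human donors are co-cultured, treated with chemicals and LPS, then assayed for IL-8 by ELISA after 24 h. Parallel SRB staining (0.1% SRB after 10% TCA fixation, 560 nm) flags cytotoxicity.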
# [16] = BSK_LPS_SRB: Viability Assessment in the BioMAP Diversity Plus: LPS Assay (AID 2283079); settings: primary human HUVEC with PBMC;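 note: total protein by sulforhodamine B absorbance as a cytotoxicity measure; measured one day after compound addition; fitted in both directions against DMSO so loss or gain of signal counts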
# Outline: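 Overt cytotoxicity was gauged by sulforhodamine B total-protein staining in a primary human vascular endothelial and mononuclear cell co-culture 24 h post-dosing. Activity was fitted in both directions relative to DMSO.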
# [17] = read-out: Interleukin-1 alpha (IL1a), IL1A (gene 3552); test: BSK_LPS_IL1a: BioMAP Diversity Plus: LPS Assay for Interleukin-1 alpha (IL1a) Biomarker Activity (AID 2283080); settings: primary human HUVEC with PBMC; actives raise or lower the signal
# Outline: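 Measured: IL-1 alpha via ELISA at 24 h in LPS-activated human umbilical vein endothelium–PBMC co-culture. Baseline: DMSO, bidirectional fitting.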
# [18] = read-out: Monocyte Chemoattractant Protein-1 (MCP1), CCL2 (gene 6347); test: BSK_LPS_MCP1: BioMAP Diversity Plus: LPS Assay for Monocyte Chemoattractant Protein-1 (MCP1) Biomarker Activity (AID 2283081); settings: primary human HUVEC with PBMC; actives raise or lower the signal;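 for AC50: secreted MCP-1 protein quantified by ELISA in culture supernatant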
# Outline: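 LPS-stimulated HUVEC/PBMC co-culture; chemical, 24 h; MCP-1 by ELISA; bidirectional fit vs DMSO; cytotoxicity via SRB (0.1% stain, 10% TCA fix, 560 nm) in parallel wells.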
# [19] = BSK_LPS_PGE2: BioMAP Diversity Plus: LPS Assay for Prostaglandin E2 (PGE2) Biomarker Activity (AID 2283082); settings: primary human HUVEC with PBMC; actives raise or lower the signal;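 for AC50: secreted prostaglandin E2 measured by ELISA in LPS-stimulated co-culture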
# Outline: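 Compounds were added to the LPS co-culture of endothelium and PBMC, and PGE2 was measured by ELISA after 24 h. Responses in either direction were fitted with DMSO as baseline.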
# [20] = read-out: Macrophage colony-stimulating factor (MCSF), CSF1 (gene 1435); test: BSK_LPS_MCSF: BioMAP Diversity Plus: LPS Assay for Macrophage colony-stimulating factor (MCSF) Biomarker Activity (AID 2283083); settings: primary human HUVEC with PBMC; actives raise or lower the signal
# Outline: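 Compound is added to a human vascular primary co-culture of umbilical vein endothelium and blood mononuclear cells. After 24 h, M-CSF is quantified by ELISA. Signal changes are fitted in both directions against DMSO.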
# Chain of E-selectin (Homo sapiens) (P16581 whole entry, looked up): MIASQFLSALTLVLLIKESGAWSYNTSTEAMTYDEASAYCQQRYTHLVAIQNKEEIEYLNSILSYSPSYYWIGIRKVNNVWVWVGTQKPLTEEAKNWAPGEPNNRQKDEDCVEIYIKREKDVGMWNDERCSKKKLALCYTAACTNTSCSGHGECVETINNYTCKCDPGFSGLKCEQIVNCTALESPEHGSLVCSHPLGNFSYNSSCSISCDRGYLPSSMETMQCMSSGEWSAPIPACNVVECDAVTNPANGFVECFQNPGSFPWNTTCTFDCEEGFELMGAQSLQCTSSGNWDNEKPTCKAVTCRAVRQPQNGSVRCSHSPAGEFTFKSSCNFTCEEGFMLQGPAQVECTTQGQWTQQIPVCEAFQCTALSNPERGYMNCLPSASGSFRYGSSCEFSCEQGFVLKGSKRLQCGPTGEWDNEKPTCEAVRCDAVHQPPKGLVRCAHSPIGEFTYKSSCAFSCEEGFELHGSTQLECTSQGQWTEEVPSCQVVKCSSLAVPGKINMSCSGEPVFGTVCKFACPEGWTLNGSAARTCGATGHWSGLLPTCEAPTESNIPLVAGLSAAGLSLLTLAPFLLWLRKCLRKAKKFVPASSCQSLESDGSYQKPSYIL
smiles,measurement,setting,value
CC/C(=C(/CC)c1ccc(O)cc1)c1ccc(O)cc1,AC50,[1],28.6 µM (active)
same,AC50,[2],13.6 µM (active)
same,AC50,[3],20 µM (active)
same,AC50,[4],31.8 µM (active)
same,AC50,[5],17.7 µM (active)
same,AC50,[6],25.3 µM (active)
same,AC50,[7],28 µM (active)
same,AC50,[8],29.1 µM (active)
same,AC50,[9],5.87 µM (active)
same,AC50,[10],11.2 µM (active)
same,AC50,[11],12.3 µM (active)
same,AC50,[12],29.3 µM (active)
same,AC50,[13],20 µM (active)
same,AC50,[14],30.3 µM (active)
same,AC50,[15],37 µM (active)
same,AC50,[16],25.4 µM (active)
same,AC50,[17],29.7 µM (active)
same,AC50,[18],33.9 µM (active)
same,AC50,[19],20 µM (active)
same,AC50,[20],15.2 µM (active)
CCCCCCCC[Si](OCC)(OCC)OCC,outcome,[1],inactive
same,outcome,[2],inactive
same,outcome,[3],inactive
same,outcome,[4],inactive
same,AC50,[5],37.5 µM (active)
same,outcome,[6],inactive
same,outcome,[7],inactive
same,outcome,[8],inactive
same,outcome,[9],inactive
same,outcome,[10],inactive
same,AC50,[11],27.6 µM (active)
same,outcome,[12],inactive
same,outcome,[13],inactive
same,outcome,[14],inactive
same,outcome,[15],inactive
same,outcome,[16],inactive
same,outcome,[17],inactive
same,outcome,[18],inactive
same,outcome,[19],inactive
same,outcome,[20],inactive
Cc1occc1C(=O)Nc1ccc(C(=O)N2CCC(F)(F)/C(=C\C(=O)N3CCC(N4CCCCC4)CC3)c3ccccc32)cc1,outcome,[1],inactive
same,outcome,[2],inactive
same,outcome,[3],inactive
same,outcome,[4],inactive
same,outcome,[5],inactive
same,outcome,[6],inactive
same,outcome,[7],inactive
same,outcome,[8],inactive
same,outcome,[9],inactive
same,outcome,[10],inactive
same,outcome,[11],inactive
same,outcome,[12],inactive
same,outcome,[13],inactive
same,outcome,[14],inactive
same,outcome,[15],inactive
same,outcome,[17],inactive
same,outcome,[18],inactive
same,outcome,[19],inactive
same,outcome,[20],inactive
CC(C)(c1cc(Br)c(O)c(Br)c1)c1cc(Br)c(O)c(Br)c1,AC50,[1],6.31 µM (active)
same,AC50,[2],5.94 µM (active)
same,AC50,[3],5.46 µM (active)
same,AC50,[4],4.85 µM (active)
same,AC50,[5],2.53 µM (active)
same,AC50,[6],5.11 µM (active)
same,AC50,[7],5.97 µM (active)
same,AC50,[8],4.6 µM (active)
same,AC50,[9],1.69 µM (active)
same,AC50,[10],4.16 µM (active)
same,AC50,[11],3.69 µM (active)
same,AC50,[12],3.65 µM (active)
same,AC50,[13],24.1 µM (active)
same,AC50,[14],28.7 µM (active)
same,AC50,[15],30.3 µM (active)
same,AC50,[16],29.8 µM (active)
same,AC50,[17],29.9 µM (active)
same,AC50,[18],29.1 µM (active)
same,outcome,[19],inactive
same,AC50,[20],23.5 µM (active)
Oc1ccc2ccccc2c1,outcome,[1],inactive
same,outcome,[2],inactive
same,outcome,[3],inactive
same,outcome,[4],inactive
same,outcome,[5],inactive
same,outcome,[6],inactive
same,outcome,[7],inactive
same,outcome,[8],inactive
same,outcome,[9],inactive
same,outcome,[10],inactive
same,outcome,[11],inactive
same,outcome,[12],inactive
same,AC50,[13],22.1 µM (active)
same,AC50,[14],16.1 µM (active)
same,outcome,[15],inactive
same,outcome,[16],inactive
same,outcome,[17],inactive
same,outcome,[18],inactive
same,AC50,[19],13.2 µM (active)
same,outcome,[20],inactive
